Experimental findings from PubChem BioAssay (NCATS) are described below.

Records with an inconclusive call do not appear. Entries that show only a call come without a potency. Unmarked numbers belong to inactive results. Active and inactive are the calls of the source. Unless noted, calls come from the whole dose curve.
Potency is the fitted concentration of half-maximal effect.

Chain of Nucleoprotein (Lymphocytic choriomeningitis virus (strain Armstrong)) (P09992 whole entry, looked up): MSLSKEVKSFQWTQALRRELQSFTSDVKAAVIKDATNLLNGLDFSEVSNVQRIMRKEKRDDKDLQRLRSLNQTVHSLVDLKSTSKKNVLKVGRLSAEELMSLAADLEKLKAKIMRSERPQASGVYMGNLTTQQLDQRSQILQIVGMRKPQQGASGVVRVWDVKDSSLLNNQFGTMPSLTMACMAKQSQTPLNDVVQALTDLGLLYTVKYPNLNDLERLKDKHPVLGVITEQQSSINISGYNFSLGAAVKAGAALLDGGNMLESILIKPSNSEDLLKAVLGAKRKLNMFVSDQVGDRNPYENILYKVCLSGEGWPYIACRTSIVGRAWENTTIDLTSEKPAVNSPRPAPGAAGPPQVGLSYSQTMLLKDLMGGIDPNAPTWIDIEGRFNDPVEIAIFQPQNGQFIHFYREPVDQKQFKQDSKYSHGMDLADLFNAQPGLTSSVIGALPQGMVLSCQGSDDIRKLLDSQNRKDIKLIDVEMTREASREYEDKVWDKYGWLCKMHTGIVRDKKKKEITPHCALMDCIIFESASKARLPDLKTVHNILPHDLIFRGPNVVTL

Test system in the first test: not listed separately
The test is described as follows: qHTS for Inhibitors of the Functional Ribonucleoprotein Complex (vRNP) of Lymphocytic Choriomeningitis Arenaviruses (LCMV): Viability assay - alamar blue signal for LCMV Primary Screen (AID 1347085; calls by dose curve; tested in HEK293 reporter line; note: nearly all actives have a fitted effect of over 80% in size). The settings on record: alamar blue viability counter-screen, LCMV vRNP screen cells; series mostly up to 57.5 µM. Background: In qHTS, concentration-response curves come from the screen itself.
With `O=C(CCCCO)CCCCCCCC[C@H]1N[C@H](CO)[C@H](O)[C@@H]1O[C@@H]1O[C@H](CO)[C@@H](O)[C@H](O)[C@H]1O`, the Potency result was “inactive”.
The same measure, in the same setting: for `C=C[C@@]1(C)CC(=O)[C@]2(O)[C@@]3(C)[C@@H](O)CCC(C)(C)[C@@H]3[C@H](OC(C)=O)[C@H](O)[C@@]2(C)O1` the value was “inactive”; for `CC[C@H](C)/C=C(C)/C=C/C(=O)Cc1cc(O)c(C)c(O)c1C=O`, “inactive”.
The same measure, in the same setting: for `CC(C)=CCC/C(C)=C/COc1c2ccoc2cc2oc(=O)ccc12` the value was “inactive”.
On to `C[N+](C)(C)C[C@H](O)CC(=O)[O-]`, for which the Potency entry was “inactive”.
The same measure, in the same setting: for `O=C1Nc2ccc(Cl)cc2C(C#CC2CC2)(C(F)(F)F)O1` (stereo not given) the value was “inactive”; for `COc1cc2c(c(OC)c1CC=C(C)C)C[C@H](c1ccc(O)cc1O)CO2`, “inactive”.
Still for that read-out and setting: for `CC(C)COC(=O)c1ccccc1` the value was “inactive”.
As to `COc1cc(/C=C/C(=O)OC[C@H]2O[C@H](OC3(CO)OC(CO)C(O)C3O)[C@H](O)[C@@H](O)[C@@H]2O)ccc1O` (stereo not given in full), the Potency result is “inactive”.
Still for that read-out and setting: for `CCCCCc1cccc(=O)o1` the value was “inactive”.
Still for that read-out and setting: for `O=c1c(O)c(-c2ccccc2O)oc2cc(O)cc(O)c12` the value was “inactive”.
In the case of `COC(C)(C)[C@@H](O)COc1c2ccoc2cc2oc(=O)ccc12`, the Potency entry was “inactive”.
On the same count and under the same terms, for `Cc1cc(O)cc(O[C@H]2OC(CO)[C@H](O)[C@@H](O)[C@H]2O)c1` (stereo not given in full) the value was “inactive”.
On the same count and under the same terms, for `C#CCCC[C@@H]1OC(=O)CNC(=O)C([C@@H](C)CC)NC(=O)[C@@H]2CCCN2C(=O)C([C@@H](C)CC)OC(=O)[C@H](Cc2ccccc2)N(C)C(=O)[C@H](C(C)C)NC(=O)C1(C)C` (stereo not given in full) the value was “inactive”; for `COC(=O)[C@@]1(C)CC[C@]2(C)CC[C@@]3(C)C(=CC(=O)C4[C@@]5(C)CC[C@H](O)C(C)(C)[C@@H]5CC[C@]43C)[C@H]2C1` (stereo not given in full), “inactive”; for `CC1(C)OC(=O)C=C[C@]2(C)[C@H]3CC[C@@]4(C)[C@H](c5ccoc5)OC(=O)[C@H]5O[C@]54[C@]3(C)C(=O)C[C@@H]12`, “inactive”.
For the compound `N#CC(=C(O)c1ccc(Cl)cc1Cl)c1nc2cc(Cl)ccc2c(=O)[nH]1`, the Potency entry is “inactive”.
Same read-out and setting: for `C=CC(O)CCCCC` (stereo not given) the value was “inactive”.
`C=C(C)[C@@H]1CC[C@@H](C)C[C@@H]1O`: the Potency result was “inactive”.
Same read-out and setting: for `Cc1cc(Cn2cnc3c2C[C@@H](C(=O)O)N(C(=O)C(c2ccccc2)c2ccccc2)C3)ccc1N` the value was “inactive”; for `COc1ccc(-c2oc3ccccc3c(=O)c2O)cc1`, “inactive”; for `CCOc1ccc(O)cc1`, “inactive”.
Same read-out and setting: for `C[C@]12CC[C@H](O)CC1=CCC1C2CC[C@@]2(C)C1C[C@@H](O)[C@@H]2O` (stereo not given in full) the value was “inactive”.
For the compound `Nc1ncnc2c1ncn2[C@@H]1O[C@H](COP(=O)(O)OP(=O)(O)OC[C@H]2OC(O)[C@H](O)[C@@H]2O)[C@@H](O)[C@H]1O` (stereo not given in full), the Potency result is “inactive”.
`CC/C=C\C[C@H](O)/C=C/C=C\C/C=C\C/C=C\CCCC(=O)O`: the activity change, negative = lower viability was 7.46% [at 0.757 µM].
Regarding `CC1(C)C(N(O)C(=O)Nc2ccc(Cl)cc2)N(c2ccc(Cl)cc2)C(=O)N1CC(=O)NN=CC=Cc1ccc([N+](=O)[O-])o1` (stereo not given), the Potency result is “inactive”.
The same measure, in the same setting: for `COc1ccc2[nH]cc(CCO)c2c1` the value was “inactive”; for `O=C(/C=C/c1ccccc1)OC/C=C/c1ccccc1`, “inactive”; for `COC(=O)C1=COC(O[C@H]2OC(CO)[C@H](O)C(O)C2O)[C@H]2C1C(=O)C[C@@H]2C` (stereo not given in full), “inactive”.
With `Cc1ccc(C(C)(C)O)cc1`, the Potency entry was “inactive”.
Take `O=c1ccc2ccc(O[C@@H]3O[C@H](CO[C@@H]4OC[C@](O)(CO)[C@H]4O)[C@@H](O)[C@H](O)[C@H]3O)cc2o1`: the Potency result is “inactive”.
Same read-out and setting: for `OC[C@H]1O[C@@H](O[C@@H]2OC=C[C@H]3[C@H](O)[C@@H]4O[C@]4(CO)[C@@H]23)[C@H](O)[C@@H](O)[C@@H]1O` the value was “inactive”; for `COc1cc(CCC(C)=O)ccc1O`, “inactive”.
Same read-out and setting: for `CC(=O)C1CCC2C3CCC4=CC(=O)C=CC4(C)C3CCC12C` (stereo not given) the value was “inactive”; for `N#C/C(=C\c1ccc(-c2cc(Cl)ccc2Cl)o1)C(=O)Nc1cccc2ncccc12`, “inactive”; for `CCCCCCCCCC(C)=O`, “inactive”.
Turning to `CC1=C[C@H]2OC(=O)[C@@H](C)[C@H]2C[C@@H]2[C@H]1C[C@@H](O)[C@@]2(C)O`, the Potency result is “inactive”.
For `CCCCCCCC1CCC(=O)O1` (stereo not given), the Potency entry was “inactive”.
The same measure, in the same setting: for `CS(=O)(=O)N1CCN(Cc2cc3nc(-c4cccc5[nH]ncc45)nc(N4CCOCC4)c3s2)CC1` the value was 1220 nM (active); for `O=C(NC(Cc1ccccc1)C(=O)O)c1ccccc1` (stereo not given), “inactive”.

The next test has as its target Nucleoprotein (Lymphocytic choriomeningitis virus (strain Armstrong)) (UniProt P09992). The test is described as follows: qHTS for Inhibitors of the Functional Ribonucleoprotein Complex (vRNP) of Lymphocytic Choriomeningitis Arenaviruses (LCMV): LCMV Primary Screen - GLuc reporter signal (AID 1347086). Note: nearly all actives have a fitted effect of over 70% in size. The settings on record: LCMV minigenome vRNP cell assay, Gaussia luciferase reporter; series mostly up to 57.5 µM.
Consider `O=C(CCCCO)CCCCCCCC[C@H]1N[C@H](CO)[C@H](O)[C@@H]1O[C@@H]1O[C@H](CO)[C@@H](O)[C@H](O)[C@H]1O`, for which the Potency result is “inactive”.
As to `C=C[C@@]1(C)CC(=O)[C@]2(O)[C@@]3(C)[C@@H](O)CCC(C)(C)[C@@H]3[C@H](OC(C)=O)[C@H](O)[C@@]2(C)O1`, the Potency result is “inactive”.
For `CC[C@H](C)/C=C(C)/C=C/C(=O)Cc1cc(O)c(C)c(O)c1C=O`, the Potency result is “inactive”.
Same read-out and setting: for `CC(C)=CCC/C(C)=C/COc1c2ccoc2cc2oc(=O)ccc12` the value was “inactive”; for `C[N+](C)(C)C[C@H](O)CC(=O)[O-]`, “inactive”; for `O=C1Nc2ccc(Cl)cc2C(C#CC2CC2)(C(F)(F)F)O1` (stereo not given), “inactive”.
On to `COc1cc2c(c(OC)c1CC=C(C)C)C[C@H](c1ccc(O)cc1O)CO2`, for which the Potency entry is “inactive”.
As to `CC(C)COC(=O)c1ccccc1`, the Potency entry is “inactive”.
On the same count and under the same terms, for `COc1cc(/C=C/C(=O)OC[C@H]2O[C@H](OC3(CO)OC(CO)C(O)C3O)[C@H](O)[C@@H](O)[C@@H]2O)ccc1O` (stereo not given in full) the value was “inactive”; for `CCCCCc1cccc(=O)o1`, “inactive”; for `O=c1c(O)c(-c2ccccc2O)oc2cc(O)cc(O)c12`, “inactive”.
As for `COC(C)(C)[C@@H](O)COc1c2ccoc2cc2oc(=O)ccc12`, the Potency entry was “inactive”.
For the compound `Cc1cc(O)cc(O[C@H]2OC(CO)[C@H](O)[C@@H](O)[C@H]2O)c1` (stereo not given in full), the Potency entry was “inactive”.
With `C#CCCC[C@@H]1OC(=O)CNC(=O)C([C@@H](C)CC)NC(=O)[C@@H]2CCCN2C(=O)C([C@@H](C)CC)OC(=O)[C@H](Cc2ccccc2)N(C)C(=O)[C@H](C(C)C)NC(=O)C1(C)C` (stereo not given in full), the Potency entry was “inactive”.
The same measure, in the same setting: for `COC(=O)[C@@]1(C)CC[C@]2(C)CC[C@@]3(C)C(=CC(=O)C4[C@@]5(C)CC[C@H](O)C(C)(C)[C@@H]5CC[C@]43C)[C@H]2C1` (stereo not given in full) the value was “inactive”.
Turning to `CC1(C)OC(=O)C=C[C@]2(C)[C@H]3CC[C@@]4(C)[C@H](c5ccoc5)OC(=O)[C@H]5O[C@]54[C@]3(C)C(=O)C[C@@H]12`, the Potency result is “inactive”.
The same measure, in the same setting: for `N#CC(=C(O)c1ccc(Cl)cc1Cl)c1nc2cc(Cl)ccc2c(=O)[nH]1` the value was “inactive”; for `C=CC(O)CCCCC` (stereo not given), “inactive”; for `C=C(C)[C@@H]1CC[C@@H](C)C[C@@H]1O`, “inactive”.
As to `Cc1cc(Cn2cnc3c2C[C@@H](C(=O)O)N(C(=O)C(c2ccccc2)c2ccccc2)C3)ccc1N`, the Potency entry was “inactive”.
In the case of `COc1ccc(-c2oc3ccccc3c(=O)c2O)cc1`, the Potency entry was “inactive”.
In the case of `CCOc1ccc(O)cc1`, the Potency entry is “inactive”.
In the case of `C[C@]12CC[C@H](O)CC1=CCC1C2CC[C@@]2(C)C1C[C@@H](O)[C@@H]2O` (stereo not given in full), the Potency entry was “inactive”.
Still for that read-out and setting: for `Nc1ncnc2c1ncn2[C@@H]1O[C@H](COP(=O)(O)OP(=O)(O)OC[C@H]2OC(O)[C@H](O)[C@@H]2O)[C@@H](O)[C@H]1O` (stereo not given in full) the value was “inactive”.
Consider `CC/C=C\C[C@H](O)/C=C/C=C\C/C=C\C/C=C\CCCC(=O)O`, for which the activity change, negative = inhibition was 12.1% [at 0.757 µM].
On to `CC1(C)C(N(O)C(=O)Nc2ccc(Cl)cc2)N(c2ccc(Cl)cc2)C(=O)N1CC(=O)NN=CC=Cc1ccc([N+](=O)[O-])o1` (stereo not given), for which the Potency result is “inactive”.
The same measure, in the same setting: for `COc1ccc2[nH]cc(CCO)c2c1` the value was “inactive”; for `O=C(/C=C/c1ccccc1)OC/C=C/c1ccccc1`, “inactive”; for `COC(=O)C1=COC(O[C@H]2OC(CO)[C@H](O)C(O)C2O)[C@H]2C1C(=O)C[C@@H]2C` (stereo not given in full), “inactive”.
The same measure, in the same setting: for `Cc1ccc(C(C)(C)O)cc1` the value was “inactive”.
Consider `O=c1ccc2ccc(O[C@@H]3O[C@H](CO[C@@H]4OC[C@](O)(CO)[C@H]4O)[C@@H](O)[C@H](O)[C@H]3O)cc2o1`, for which the Potency result is “inactive”.
As to `OC[C@H]1O[C@@H](O[C@@H]2OC=C[C@H]3[C@H](O)[C@@H]4O[C@]4(CO)[C@@H]23)[C@H](O)[C@@H](O)[C@@H]1O`, the Potency entry is “inactive”.
Still for that read-out and setting: for `COc1cc(CCC(C)=O)ccc1O` the value was “inactive”; for `CC(=O)C1CCC2C3CCC4=CC(=O)C=CC4(C)C3CCC12C` (stereo not given), “inactive”.
Still for that read-out and setting: for `N#C/C(=C\c1ccc(-c2cc(Cl)ccc2Cl)o1)C(=O)Nc1cccc2ncccc12` the value was “inactive”; for `CCCCCCCCCC(C)=O`, “inactive”; for `CC1=C[C@H]2OC(=O)[C@@H](C)[C@H]2C[C@@H]2[C@H]1C[C@@H](O)[C@@]2(C)O`, “inactive”.
The same measure, in the same setting: for `CCCCCCCC1CCC(=O)O1` (stereo not given) the value was “inactive”; for `CS(=O)(=O)N1CCN(Cc2cc3nc(-c4cccc5[nH]ncc45)nc(N4CCOCC4)c3s2)CC1`, 1370 nM (active); for `O=C(NC(Cc1ccccc1)C(=O)O)c1ccccc1` (stereo not given), “inactive”.
